Measured values taken from PubChem BioAssay.
“And” between values parts separate entries of the source, which are not always exact repeats. Identical values can stand only once. The source made the active and inactive calls.

Assays:
Albumin (Bos taurus) = Albumin (Bos taurus) (UniProt P02769); assay: compounds binding labelled BSA control protein – biochemical, small-molecule microarray, Alexa647 label, 635/667 nm fluorescence, artefact control for SMM control protein annotation, profiling panel (AID 1118); conditions: BSA-A647 binding, fluorescence 635 nm, higher = more signal;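 note: score merges 667 nm emission intensity and signal-to-noise per printed compound spot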
Sequence of Albumin (Bos taurus) (P02769 whole entry, looked up): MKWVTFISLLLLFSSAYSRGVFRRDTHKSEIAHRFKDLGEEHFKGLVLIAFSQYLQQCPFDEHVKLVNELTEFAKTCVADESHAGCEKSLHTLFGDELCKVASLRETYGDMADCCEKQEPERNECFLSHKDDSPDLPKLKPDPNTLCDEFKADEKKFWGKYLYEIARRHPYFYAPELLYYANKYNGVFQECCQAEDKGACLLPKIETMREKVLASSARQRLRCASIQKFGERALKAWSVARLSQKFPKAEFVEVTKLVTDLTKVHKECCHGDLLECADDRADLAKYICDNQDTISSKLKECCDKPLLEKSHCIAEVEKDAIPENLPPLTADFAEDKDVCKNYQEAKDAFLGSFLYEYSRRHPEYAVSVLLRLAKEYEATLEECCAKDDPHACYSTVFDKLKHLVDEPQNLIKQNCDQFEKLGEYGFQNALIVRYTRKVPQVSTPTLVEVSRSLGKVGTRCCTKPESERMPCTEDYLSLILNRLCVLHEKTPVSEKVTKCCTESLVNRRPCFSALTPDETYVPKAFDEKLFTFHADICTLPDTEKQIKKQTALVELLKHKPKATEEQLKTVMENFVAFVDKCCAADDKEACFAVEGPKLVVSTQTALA

[1] = probe aXIP binding to arrayed compounds – biochemical, NeuroSMM set, 635/667 nm fluorescence, primary screen (AID 1119); conditions: small-molecule microarray, higher = more signal, called active from +8 up or from −8 down;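 note: probe is the protein aXip251-270 applied at 1 µg/mL to compound-printed slides; binding of probe to printed compounds measured as 667 nm fluorescence plus signal to noise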
[2] = probe aNOTCH3 binding on compound microarray – biochemical, small-molecule microarray, 635/667 nm fluorescence, primary screen (AID 1120); conditions: higher = more signal;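 note: probe is a biotin-tagged antibody raised against NOTCH3 rather than NOTCH3 protein; score merges spot fluorescence near 667 nm with spot signal to noise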
[3] = probe aNOTCH2 binding on compound microarray – biochemical, small-molecule microarray, 635/667 nm fluorescence, primary screen (AID 1121); conditions: higher = more signal;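 note: score merges feature fluorescence read at 667 nm with its signal to noise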
[4] = target: Carbonic anhydrase 2 (Homo sapiens) (UniProt P00918); assay: compounds binding carbonic anhydrase 2 – biochemical, small-molecule microarray, Alexa647-labelled CAII, profiling panel (AID 1122); conditions: CAII-A647 binding fluorescence, higher = more signal
[5] = COS7 lysate on small-molecule microarray, probe aHis, 635 nm (AID 1123); conditions: COS7 cell lysate, fluorescence, higher = more signal;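 note: z-score combines 667nm fluorescence intensity with signal-to-noise per printed compound spot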
[6] = probe aLAP1 signal on lysate-treated microarray – cell lysate, small-molecule microarray, COS7 lysate, primary screen (AID 1124); conditions: probe aLAP1, fluorescence, higher = more signal;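 note: lysate comes from COS7 cells expressing LAP1 and is applied at 0.3 µg/mL; score merges spot fluorescence near 667 nm with signal-to-noise over triplicate slides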
Sam68 (KHDRBS1) = assay: compounds binding KHDRBS1 protein – biochemical, small-molecule microarray, 635 nm fluorescence, primary screen (AID 1125); conditions: higher = more signal;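 note: score merges 667 nm channel intensity with signal to noise over triplicate slides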
[7] = test system: Chordin-like protein 2 (CHRDL2); assay: compounds binding chordin-like 2 – biochemical, small-molecule microarray, 635 nm fluorescence, primary screen (AID 1126); conditions: fluorescence 635 nm, higher = more signal;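 note: printed compound slides probed with Chrdl2 protein at 4 µg/mL for 1 h at 4 C; score merges 667 nm emission intensity with signal to noise over three replicate slides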
[8] = target: Concanavalin-A (Canavalia ensiformis) (UniProt P02866); assay: compounds binding concanavalin A lectin – biochemical, small-molecule microarray, Alexa647 label, 635 nm, artefact control for SMM control protein annotation, primary screen (AID 1127); conditions: ConA-A647 binding fluorescence, higher = more signal;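 note: z combines 667 nm emission intensity with signal-to-noise across three replicate slides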
Sequence of Concanavalin-A (Canavalia ensiformis) (P02866 whole entry, looked up): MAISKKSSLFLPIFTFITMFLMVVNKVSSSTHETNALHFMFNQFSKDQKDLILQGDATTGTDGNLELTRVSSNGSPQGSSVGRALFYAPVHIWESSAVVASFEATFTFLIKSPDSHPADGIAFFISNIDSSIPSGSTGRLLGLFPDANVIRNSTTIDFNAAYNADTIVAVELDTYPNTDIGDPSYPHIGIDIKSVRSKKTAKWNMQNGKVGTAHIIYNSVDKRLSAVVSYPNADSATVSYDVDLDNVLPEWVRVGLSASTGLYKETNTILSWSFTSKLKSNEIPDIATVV

[9] = compounds binding Alexa647 anti-His antibody – biochemical, small-molecule microarray, 635 nm fluorescence, artefact control for SMM control protein annotation, primary screen (AID 1128); conditions: higher = more signal;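 note: score merges feature fluorescence with signal-to-noise for each printed compound spot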
[10] = test system: Human papillomavirus type 1a E7 protein (residues 1-88); assay: HPV1a E7 small-molecule binders, primary screen, biochemical, small-molecule microarray, residues 1-88, 635 nm (AID 1129); conditions: small-molecule microarray binding, fluorescence 635 nm; higher = more signal
[11] = target: Focal adhesion kinase 1 (Homo sapiens) (UniProt Q05397); assay: PTK2 protein binding on printed compound slides – biochemical, small-molecule microarray, 635/667 nm fluorescence, BSA, DTT, primary screen (AID 1130); conditions: 635 nm fluorescence, higher = more signal;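 note: composite of spot emission at 667 nm and signal to noise over triplicate slides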
Sequence of Focal adhesion kinase 1 (Homo sapiens) (Q05397 whole entry, looked up): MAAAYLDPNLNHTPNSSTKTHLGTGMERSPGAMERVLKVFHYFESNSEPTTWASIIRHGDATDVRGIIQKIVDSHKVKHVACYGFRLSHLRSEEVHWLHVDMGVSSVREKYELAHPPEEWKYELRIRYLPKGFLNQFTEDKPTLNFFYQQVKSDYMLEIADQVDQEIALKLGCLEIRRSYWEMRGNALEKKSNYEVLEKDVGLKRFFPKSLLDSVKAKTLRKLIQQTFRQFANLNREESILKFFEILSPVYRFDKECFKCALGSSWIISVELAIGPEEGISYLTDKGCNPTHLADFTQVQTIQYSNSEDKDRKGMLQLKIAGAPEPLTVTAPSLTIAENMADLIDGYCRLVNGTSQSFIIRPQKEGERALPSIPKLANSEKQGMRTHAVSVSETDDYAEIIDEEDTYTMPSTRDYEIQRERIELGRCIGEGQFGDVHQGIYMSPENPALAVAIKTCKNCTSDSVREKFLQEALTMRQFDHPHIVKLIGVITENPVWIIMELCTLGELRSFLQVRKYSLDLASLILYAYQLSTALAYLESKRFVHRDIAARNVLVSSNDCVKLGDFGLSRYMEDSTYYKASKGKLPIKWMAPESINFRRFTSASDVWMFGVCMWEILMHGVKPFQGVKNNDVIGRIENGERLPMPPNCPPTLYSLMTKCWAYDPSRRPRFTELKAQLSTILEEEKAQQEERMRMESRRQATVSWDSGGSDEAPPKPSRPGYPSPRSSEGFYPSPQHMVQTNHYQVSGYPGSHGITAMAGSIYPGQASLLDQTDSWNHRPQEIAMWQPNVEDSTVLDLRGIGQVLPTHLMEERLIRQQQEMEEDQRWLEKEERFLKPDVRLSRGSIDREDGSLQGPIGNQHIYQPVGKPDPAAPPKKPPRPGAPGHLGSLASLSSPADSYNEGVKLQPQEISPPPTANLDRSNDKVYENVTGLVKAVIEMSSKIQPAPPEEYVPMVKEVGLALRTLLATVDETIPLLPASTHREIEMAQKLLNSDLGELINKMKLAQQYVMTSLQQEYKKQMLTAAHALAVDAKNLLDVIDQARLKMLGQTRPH

[12] = test system: Fibrinogen (Alexa647-labelled); assay: Alexa647-fibrinogen binding to printed small molecules – biochemical, small-molecule microarray, 635/667 nm fluorescence, artefact control for SMM control-protein annotation, profiling panel (AID 1131); conditions: fibrinogen-A647 binding fluorescence, higher = more signal;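 note: z-score merges 667 nm fluorescence with per-spot signal-to-noise over triplicate slides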
[13] = target: Follistatin (Homo sapiens) (UniProt P19883); assay: FST protein binding to printed compounds – biochemical, small-molecule microarray, 635/667 nm fluorescence, primary screen (AID 1132); conditions: 635 nm fluorescence, higher = more signal
Sequence of Follistatin (Homo sapiens) (P19883 whole entry, looked up): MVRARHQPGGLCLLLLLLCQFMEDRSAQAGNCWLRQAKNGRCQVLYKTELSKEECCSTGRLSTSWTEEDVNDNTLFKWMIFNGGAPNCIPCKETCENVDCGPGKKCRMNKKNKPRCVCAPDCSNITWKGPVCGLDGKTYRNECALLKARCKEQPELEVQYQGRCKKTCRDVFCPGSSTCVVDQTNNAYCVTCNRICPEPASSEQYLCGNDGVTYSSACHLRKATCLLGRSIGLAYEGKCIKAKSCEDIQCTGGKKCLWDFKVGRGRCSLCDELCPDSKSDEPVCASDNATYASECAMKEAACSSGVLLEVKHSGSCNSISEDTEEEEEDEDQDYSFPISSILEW

[14] = target: Fibroblast growth factor 2 (Homo sapiens) (UniProt P09038); assay: basic fibroblast growth factor binding to printed compounds – biochemical, small-molecule microarray, 635/667 nm fluorescence, primary screen (AID 1133); conditions: FGF2, fluorescence 635/667, higher = more signal
Sequence of Fibroblast growth factor 2 (Homo sapiens) (P09038 whole entry, looked up): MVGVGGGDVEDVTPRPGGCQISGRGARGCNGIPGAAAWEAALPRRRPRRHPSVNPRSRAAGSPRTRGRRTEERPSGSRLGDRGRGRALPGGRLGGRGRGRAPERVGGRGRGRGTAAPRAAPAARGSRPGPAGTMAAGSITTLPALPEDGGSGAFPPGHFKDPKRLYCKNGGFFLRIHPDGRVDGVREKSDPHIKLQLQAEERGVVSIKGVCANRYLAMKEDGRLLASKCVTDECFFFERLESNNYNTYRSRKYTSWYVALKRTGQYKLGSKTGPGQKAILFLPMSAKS

[15] = JC-1 mitochondrial potential readout, lung cancer cells – cell-based, A549, JC-1 fluorescence, basal, 24 h, 100 nL, profiling panel (AID 1138); conditions: higher = more signal;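 note: A549 lung adenocarcinoma cells under basal conditions with no added stimulus; test concentration not given here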
Lefty1 = Lefty1 protein binding to printed compounds – biochemical, small-molecule microarray, 635/667 nm fluorescence, primary screen (AID 1139); conditions: fluorescence 635/667, higher = more signal
[16] = test system: wheat germ agglutinin (Triticum aestivum), Alexa647-labelled; assay: Alexa647-WGA lectin binding to printed small molecules – biochemical, small-molecule microarray, 635/667 nm fluorescence, artefact control for SMM control-protein annotation, profiling panel (AID 1140); conditions: WGA-A647 binding, 635 nm fluorescence, higher = more signal;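 note: score merges 667 nm feature emission with signal to noise over triplicate slides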
[17] = target: Luciferin 4-monooxygenase (Photinus pyralis) (UniProt P08659); assay: inhibition of purified Photinus pyralis luciferase – biochemical, luminescence, purified enzyme, 2006 set, primary screen (AID 1141); conditions: purified firefly luciferase, SteadyGlo luminescence, 30 min; higher = more signal, called active from +8 up or from −8 down;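 note: cell-free assay with purified firefly luciferase at 100 ng per well in PBS; test concentration not given here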
Sequence of Luciferin 4-monooxygenase (Photinus pyralis) (P08659 whole entry, looked up): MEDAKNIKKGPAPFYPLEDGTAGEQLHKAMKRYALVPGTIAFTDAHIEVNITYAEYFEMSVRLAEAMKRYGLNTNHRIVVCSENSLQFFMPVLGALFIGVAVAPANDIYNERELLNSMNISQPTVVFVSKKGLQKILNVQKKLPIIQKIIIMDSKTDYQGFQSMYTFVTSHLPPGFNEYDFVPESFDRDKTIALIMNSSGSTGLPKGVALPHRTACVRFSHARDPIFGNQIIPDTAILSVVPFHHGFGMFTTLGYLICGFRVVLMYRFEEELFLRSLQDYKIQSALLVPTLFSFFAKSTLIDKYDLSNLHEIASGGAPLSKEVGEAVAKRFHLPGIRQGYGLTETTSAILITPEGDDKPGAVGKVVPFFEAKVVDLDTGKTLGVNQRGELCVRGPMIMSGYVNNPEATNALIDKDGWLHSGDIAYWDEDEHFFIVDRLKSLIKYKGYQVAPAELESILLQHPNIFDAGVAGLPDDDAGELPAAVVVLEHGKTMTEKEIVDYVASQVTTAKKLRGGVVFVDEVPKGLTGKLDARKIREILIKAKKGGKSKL

Compound | composite z-score (Albumin (Bos taurus)) | composite Z-score [1] | composite z-score [2] | composite z-score [3] | composite z-score [4] | composite z-score [5] | composite z-score [6] | composite z-score (Sam68 (KHDRBS1)) | composite z-score [7] | composite z-score [8] | composite z-score [9] | composite z-score [10] | composite z-score [11] | composite z-score [12] | composite z-score [13] | composite z-score [14] | z-score [15] | composite z-score (Lefty1) | composite z-score [16] | z-score [17]
CCC[C@@H]1C[C@@]1(CCC)[C@@H](NC(=O)c1ccc(-c2ccccc2)cc1)c1cccc(Cl)c1 | -0.0449 and 0.93 | -0.281 (inactive) and -0.599 (inactive) | 1.31 and -0.0569 | 0.723 and 0.0809 | 0.305 and 0.812 | 2.51 and 1.41 | 0.421 and -0.244 | -0.546 and 0.593 | 0.844 and -0.561 | -1.47 and 0.217 | -0.844 and 1.8 | -0.817 and 0.53 | 0.589 and 0.541 | -0.427 and 0.367 | -0.0957 and 0.115 | -0.817 and -0.244 | 0.122 and 1.45 | -0.16 and -0.268 | -0.463 and 0.469 | 1.01 (inactive) and 1.76 (inactive)
C=CCN(CCCCC)C(=O)C1N(C(C)(C)CO)C(=O)C2C(C(=O)O)C3C=CC21O3 (stereo not given) | -0.544 and -0.85 | 0.159 (inactive) and -0.421 (inactive) | -0.484 and -0.372 | -0.112 and -0.0984 | 0.196 and 0.327 | -1.14 and -0.703 | -0.385 and 0.137 | -1.11 and -1.2 | -1.84 and -2.83 | -1.83 and -1.31 | -0.608 and -2.12 | -0.943 and -0.793 | -0.132 and -1.41 | -2.7 and -1.18 | -1.39 and -2.44 | -2.46 and -1.74 | -0.401 and 0.244 | -1.1 and -1.42 | -0.356 and -1.51 | 0.169 (inactive) and 0.977 (inactive)
COc1ccc(-c2ccc3c(n2)CCCN3CC(O)CN2CCCc3nc(-c4ccc(Br)cc4)ccc32)cc1 (stereo not given) | 0.479 and 0.259 | 1.48 (inactive) and 2.85 (inactive) | 0.448 and 0.392 | -0.0125 and -0.0349 | 0.491 and 0.44 | -0.0214 and 0.91 | 0.984 and 0.29 | 0.764 and 0.301 | 0.708 and 0.919 | 0.677 and 0.632 | 1.33 and 1.2 | 0.601 and 0.387 | 0.665 and 0.748 | 0.572 and 0.757 | 0.922 and 0.796 | 0.6 and 0.609 | 1.45 and 0.555 | 1.02 and 0.514 | 0.557 and 0.333 | -0.254 (inactive) and 0.147 (inactive)
C=C[C@H](OC)[C@@H](O)c1ccc(OCCO)cc1 | -1.69 and -0.599 | 0.459 (inactive) and -0.239 (inactive) | -0.437 and -0.465 | -0.248 and -0.242 | 0.934 and 0.835 | -0.358 and -0.494 | 0.581 and -0.234 | -0.924 and -0.595 | -2.3 and -0.674 | -2.17 and -0.715 | -1.34 and 2.11 | -1.73 and -0.721 | -0.86 and 0.0202 | -2.46 and -1.57 | -1.51 and -0.835 | -1.92 and -0.492 | -0.669 and 0.692 | -2.17 and -1.55 | -2.15 and -0.827 | -0.117 (inactive) and -1.75 (inactive)
C=C[C@H](C)[C@H](O)c1ccc(O)c2ccccc12 | -0.401 and 0.473 | 0.0296 (inactive) and -0.906 (inactive) | -0.36 and -0.229 | -0.109 and -0.114 | 0.137 and 0.349 | -0.0769 and 0.283 | -0.055 and -0.15 | -0.512 and -0.791 | -0.14 and -0.152 | -1.05 and -0.559 | 2.31 and -0.782 | -0.402 and -0.622 | -0.0703 and -0.493 | -0.22 and -0.58 | 0.0456 and 0.32 | -0.671 and 1.31 | -0.145 and 1.39 | -0.494 and 0.152 | -0.0985 and -0.45 | -1 (inactive) and -2.28 (inactive)
C[C@@H]1CC[C@H]2C(=O)NC[C@@H](O)CN2[C@H]1c1ccc(Br)cc1 | 0.446 and -0.624 | -0.312 (inactive) and 0.171 (inactive) | -0.0598 and -0.207 | -0.14 and -0.046 | 0.702 and -0.138 | 0.703 and 0.229 | -0.172 and -0.0957 | -0.46 and 0.119 | -0.119 and 0.127 | 0.407 and -0.416 | -0.035 and -0.372 | -0.165 and -0.298 | 0.0377 and -0.438 | -0.0102 and 0.0552 | -0.175 and -0.142 | 0.0825 and 0.314 | -0.386 and 1.68 | 0.396 and 0.0488 | -0.2 and -0.0411 | 0.29 (inactive) and -0.467 (inactive)
COC(=O)C1=C(C)N(Cc2ccccc2)C2=C(C(C)=O)C[C@@](O)(C(=O)OC)C(=O)N2[C@@H]1c1ccccc1 | 0.838 and 0.336 | 0.397 (inactive) and 0.38 (inactive) | -0.0895 and 0.0597 | -0.0921 and -0.118 | 0.84 and 0.766 | 0.463 and -0.221 | 0.0922 and -0.421 | 1.24 and -0.523 | 0.571 and 0.377 | -0.0847 and -0.495 | 1.23 and -0.0396 | 0.5 and 0.2 | 0.271 and -0.209 | -0.378 and 1.02 | 0.247 and 0.12 | 1.55 and 0.0618 | 1.18 and 1.72 | 1.18 and 0.158 | -0.48 and 0.228 | -0.458 (inactive) and -1.7 (inactive)
C=CCN(Cc1ccccc1)C(=O)C1N(CCOCCO)C(=O)C2C(C(=O)O)C3C=CC21O3 (stereo not given) | -1.03 and 0.202 | -0.124 (inactive) and 0.217 (inactive) | -0.611 and -0.41 | -0.0984 and -0.183 | 0.903 and 0.881 | 1.33 and -1.28 | 1.24 and -0.375 | -0.604 and -0.238 | -3.42 and -2.87 | -1.05 and -0.374 | -1.85 and -0.223 | -0.804 and -0.812 | -1.29 and -0.708 | -1.23 and -1.34 | -3.29 and -1.2 | -2.01 and -1.98 | 1.2 and -0.743 | -2.56 and -2.05 | -0.94 and -1.25 | -0.582 (inactive) and 1.28 (inactive)
C=CCN(C(=O)C1N(C(C)(C)CO)C(=O)C2C(C(=O)O)C3C=CC21O3)C(C)(C)C (stereo not given) | -0.768 and -1.3 | -0.057 (inactive) and -0.12 (inactive) | -0.664 and -0.47 | -0.154 and -0.208 | 0.856 and 0.799 | -1.2 and 0.643 | -0.393 and 1.52 | -0.967 and -0.65 | -3.3 and -1.67 | -0.855 and -1.83 | -0.574 and -1.26 | -0.937 and -0.349 | -0.892 and -0.328 | -2.12 and 0.119 | -1.98 and -1.82 | -2.47 and -2.04 | -0.377 and 0.637 | -2.81 and -2.22 | -1.64 and 0.157 | 0.0864 (inactive) and -0.639 (inactive)
C[N+](C)(C)CCCCNC(=O)[C@H]1C[C@H]2C(=O)N[C@@H](CCCC[N+](C)(C)C)C(=O)N2[C@H]1c1cccc(OCCO)c1 | -0.741 and -0.3 | 2.4 (inactive) and 1.3 (inactive) | 0.0533 and 0.245 | -0.0974 and -0.131 | 0.851 and 0.463 | 1.38 and 1.49 | 0.848 and 0.953 | 0.25 and 1.32 | 1.17 and 1.53 | 0.744 and 1.05 | 1.98 and 1.03 | -0.166 and 0.848 | -0.389 and -0.117 | -0.816 and -0.179 | 1.49 and 1.53 | 1.93 and 1.73 | -0.59 and -0.114 | 1.75 and 1.59 | -1.07 and 1.04 | 0.254 (inactive) and 0.0887 (inactive)
